The nature of experiment [1]: qHTS profiling for inhibitors of Plasmodium falciparum proliferation (AID 504749).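 For activity, negative = inhibition: 0% = DMSO vehicle and full inhibition = artemisinin control.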 Note: nearly all actives have a fitted effect of over 60% in size. Conditions: P. falciparum in erythrocytes, SYBR Green DNA, 72 h, at 28.7 µM (top of the series). Summed up: (§1)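 In a 72 h erythrocytic culture (37 C, humidified, 5% CO2) at 2.5% hematocrit and 0.3% starting parasitemia, compounds were tested; SYBR Green I in detergent lysis buffer stained parasite DNA overnight.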
Background: qHTS replaces the single test concentration by a dilution series.

A further experiment concerns 3D7. The experiment is described as above. As to conditions: P. falciparum in erythrocytes, SYBR Green DNA, 72 h; series mostly up to 28.7 µM. Summed up: as §1
For the next experiment, the system named is 7G8. Described as above. Conditions: P. falciparum in erythrocytes, SYBR Green DNA, 72 h; series mostly up to 28.7 µM. Summed up:
as §1

The next experiment concerns AA1029. The experiment is described as above. Conditions: P. falciparum in erythrocytes, SYBR Green DNA, 72 h; series mostly up to 28.7 µM. Summed up: as §1
In the next experiment the test system is AS120. The description is as above. Conditions: P. falciparum in erythrocytes, SYBR Green DNA, 72 h; series mostly up to 28.7 µM. The method in brief: as §1
Another experiment has as its system ATS189. Described as above. As to conditions: P. falciparum in erythrocytes, SYBR Green DNA, 72 h; series mostly up to 28.7 µM. Summed up: as §1

Results filed as inconclusive are left out. Values without a mark were called inactive. Calls of active or inactive are those of the source. Calls come from the whole dose curve; as a rule, active = well fitted inhibition curve with a large enough effect; inconclusive = small, poorly fitted or top-dose-only effect; inactive = flat fitted curve, though single readings scatter.
Potency is the fitted concentration of half-maximal effect.

Turning to `CCN(CC)C(=O)c1cccnc1`, the activity, negative = inhibition in experiment [1] (parasite line A) is 10.9%; in experiment [1] (parasite line B), 11.6%. The Potency entry in the experiment with 3D7, with 7G8, with AA1029, with AS120 and in the experiment on ATS189 was “inactive” throughout.
In the case of `CCCCC(CC)CCC(CC(C)C)OS(=O)(=O)O` (configuration not stated), the results for the activity, negative = inhibition in experiment [1] (parasite line A) and in experiment [1] (parasite line B) were -0.0494% and 5.85%, respectively. The Potency entry in the experiment with 3D7, in the experiment with 7G8, in the experiment on AA1029, in the experiment with AS120 and with ATS189 was “inactive” throughout.
In the case of `Cc1cccc(C)c1NC(=O)C1CCCCN1C` (configuration not stated), the values for the activity, negative = inhibition in experiment [1] (parasite line A) and in experiment [1] (parasite line B) were -4.61% and -9.47%, respectively. The Potency result in the experiment with 3D7, with 7G8, with AA1029, in the experiment on AS120 and in the experiment on ATS189 was “inactive” each time.
Consider `CC(CNC(=O)c1cccnc1)NC(=O)c1cccnc1` (configuration not stated), for which the figures for the activity, negative = inhibition in experiment [1] (parasite line A) and in experiment [1] (parasite line B) were 8.56% and 11.1%, respectively. Moreover, the Potency result in the experiment on 3D7, in the experiment with 7G8, in the experiment on AA1029, in the experiment on AS120 and in the experiment with ATS189 was “inactive” throughout.
In the case of `COc1cc2c(cc1OC)[C@@H](Cc1cc(OC)c(OC)c(OC)c1)[N+](C)(CCCOC(=O)CC/C=C/CCC(=O)OCCC[N+]1(C)CCc3cc(OC)c(OC)cc3[C@H]1Cc1cc(OC)c(OC)c(OC)c1)CC2` (some centres not stated), the results for the activity, negative = inhibition in experiment [1] (parasite line A) and in experiment [1] (parasite line B) were 0.013% and -1.97%, respectively. For the same compound, the Potency entry in the experiment with 3D7, in the experiment with 7G8, with AA1029, in the experiment with AS120 and in the experiment on ATS189 was “inactive” in each case.
For the compound `OCCCNc1ccccc1`, the activity, negative = inhibition in experiment [1] (parasite line A) is 8.17%; in experiment [1] (parasite line B), 6.74%. Also, the Potency result with 3D7, in the experiment on 7G8, in the experiment on AA1029, in the experiment on AS120 and in the experiment on ATS189 was “inactive” each time.
For the compound `C/C=C/C=C/C(=O)O`, the activity, negative = inhibition in experiment [1] (parasite line A) was -0.87%; in experiment [1] (parasite line B), -21%. Further, the Potency result in the experiment on 3D7, in the experiment with 7G8, in the experiment with AA1029, with AS120 and with ATS189 was “inactive” throughout.
As to `O=C(OC1C[C@@H]2CC3C[C@H](C1)N2CC3=O)c1c[nH]c2ccccc12` (some centres not stated), the activity, negative = inhibition in experiment [1] (parasite line A) is -11.9%; in experiment [1] (parasite line B), -12.9%. For the same compound, the Potency entry in the experiment on 3D7, in the experiment with AA1029, in the experiment with AS120 and with ATS189 was “inactive” each time. In addition, the Potency in the experiment on 7G8 was 11.2 µM (active).
As for `CCCCC(CC)COS(=O)(=O)O` (configuration not stated), the activity, negative = inhibition in experiment [1] (parasite line A) was 12.8%; in experiment [1] (parasite line B), 12.3%. Also, the Potency entry in the experiment with 3D7, in the experiment with 7G8, in the experiment with AA1029, in the experiment with AS120 and in the experiment on ATS189 was “inactive” in each case.
Take `CCCCCCCCCCCCOCCCN`: the values for the activity, negative = inhibition in experiment [1] (parasite line A) and in experiment [1] (parasite line B) were -4.13% and 8.54%, respectively. Besides, the Potency entry with 3D7, in the experiment with 7G8, in the experiment on AA1029, with AS120 and in the experiment on ATS189 was “inactive” each time.
For `Cc1ncc(C[n+]2csc(CCOP(=O)(O)O)c2C)c(N)n1`, the activity, negative = inhibition is -5.57% in experiment [1] (parasite line A) and 6.98% in experiment [1] (parasite line B). In addition, the Potency entry in the experiment with 3D7, in the experiment with 7G8, in the experiment with AA1029, in the experiment on AS120 and in the experiment on ATS189 was “inactive” throughout.
`O=C(O)/C=C/C(=O)Nc1ccc(S(=O)(=O)Nc2nccs2)cc1`: the figures for the activity, negative = inhibition in experiment [1] (parasite line A) and in experiment [1] (parasite line B) were 17.5% and -1.66%, respectively. Besides, the Potency entry in the experiment with 3D7, in the experiment on 7G8, in the experiment on AA1029, in the experiment with AS120 and in the experiment on ATS189 was “inactive” in each case.
Regarding `c1ccc2c(c1)OCC(CN1CCCCC1)O2` (configuration not stated), the activity, negative = inhibition was 4.84% in experiment [1] (parasite line A) and 0.843% in experiment [1] (parasite line B). Also, the Potency entry in the experiment with 3D7, in the experiment with 7G8, in the experiment on AA1029, in the experiment on AS120 and with ATS189 was “inactive” in each case.
`CC(C)(C)CC(C)(C)c1cc(Cc2cc(C(C)(C)CC(C)(C)C)cc(-n3nc4ccccc4n3)c2O)c(O)c(-n2nc3ccccc3n2)c1`: the values for the activity, negative = inhibition in experiment [1] (parasite line A) and in experiment [1] (parasite line B) were 10.8% and 2.7%, respectively. The Potency entry with 3D7, in the experiment on 7G8, with AA1029, in the experiment on AS120 and in the experiment with ATS189 was “inactive” throughout.
On to `NCC(O)CC(=O)O` (configuration not stated), for which the activity, negative = inhibition in experiment [1] (parasite line A) was 13%; in experiment [1] (parasite line B), 3.91%. Moreover, the Potency result in the experiment on 3D7, with 7G8, in the experiment on AA1029, with AS120 and in the experiment on ATS189 was “inactive” each time.
As for `Cc1cc2nc3c(=O)[nH]c(=O)nc-3n(C[C@H](O)[C@H](O)[C@H](O)COP(=O)(O)OP(=O)(O)OC[C@H]3O[C@@H](n4cnc5c(N)ncnc54)[C@H](O)[C@@H]3O)c2cc1C`, the activity, negative = inhibition in experiment [1] (parasite line A) was -1.67%; in experiment [1] (parasite line B) it was 14.9%. For the same compound, the Potency entry in the experiment with 3D7, in the experiment with 7G8, in the experiment on AA1029, in the experiment with AS120 and in the experiment with ATS189 was “inactive” each time.
As for `OCC1(CO)COC(C(Cl)(Cl)Cl)OC1`, the results for the activity, negative = inhibition in experiment [1] (parasite line A) and in experiment [1] (parasite line B) were 2.06% and 5.66%, respectively. For the same compound, the Potency entry with 3D7, with 7G8, with AA1029, in the experiment on AS120 and with ATS189 was “inactive” each time.
On to `CC(C)c1ncc([N+](=O)[O-])n1C`, for which the figures for the activity, negative = inhibition in experiment [1] (parasite line A) and in experiment [1] (parasite line B) were 8.33% and 4.53%, respectively. The Potency entry in the experiment on 3D7, in the experiment with 7G8, in the experiment on AA1029, in the experiment on AS120 and in the experiment on ATS189 was “inactive” in each case.
With `O=c1[nH]c(=O)n([C@H]2C[C@H](O)[C@@H](CO)O2)cc1/C=C/Br`, the values for the activity, negative = inhibition in experiment [1] (parasite line A) and in experiment [1] (parasite line B) were 6.74% and -10.9%, respectively. The Potency entry in the experiment with 3D7, in the experiment on 7G8, in the experiment on AA1029, with AS120 and in the experiment with ATS189 was “inactive” each time.
Consider `c1ccc(-n2cnnn2)cc1`, for which the figures for the activity, negative = inhibition in experiment [1] (parasite line A) and in experiment [1] (parasite line B) were 4.13% and -7.64%, respectively. The Potency entry in the experiment with 3D7, in the experiment on 7G8, in the experiment on AA1029, in the experiment with AS120 and with ATS189 was “inactive” throughout.
Consider `O=C(CCCCCCCCCCCCC1CCCC1)Nc1ccc(S(=O)(=O)c2ccc(NC(=O)CCCCCCCCCCCCC3CCCC3)cc2)cc1`, for which the activity, negative = inhibition in experiment [1] (parasite line A) was -2.51%; in experiment [1] (parasite line B), 13.1%. Further, the Potency entry with 3D7, in the experiment on 7G8, in the experiment on AA1029, with AS120 and in the experiment with ATS189 was “inactive” in each case.

The values above are taken from PubChem BioAssay (NCATS).
